# JMJD2A Tudor inh: qHTS Assay for Inhibitors of JMJD2A-Tudor Domain; Potency, µM (highest dose often 114 µM), for inactives: top-dose activity change, negative = inhibition, usual class: inhibitors; AlphaScreen JMJD2A-Tudor / H3K4me3 peptide binding; actives 4.4% (n = 390,000); Lysine-specific demethylase 4A (Homo sapiens), O75164; also: potency is read from the fitted curve at half-maximal effect; % is scaled to controls: 0 for no effect and ±100 for the full control effect; nearly all actives have a fitted effect of over 50% in size
# HP1b chromo inh: HTS for Inhibitors of HP1-beta Chromodomain Interactions with Methylated Histone Tails | AID 540317, 2011 | Potency, µM (series often up to 114 µM), for inactives: at the top dose activity change, negative = inhibition, hits mostly inhibitors | AlphaScreen HP1-beta / biotin-H3K9me3 peptide binding | Chromobox protein homolog 1 (Homo sapiens), P83916 | actives 0.56% (n = 390,000); also: potency is read from the fitted curve at half-maximal effect; nearly all actives have a fitted effect of over 70% in size
# Target sequence (P83916 whole entry, looked up): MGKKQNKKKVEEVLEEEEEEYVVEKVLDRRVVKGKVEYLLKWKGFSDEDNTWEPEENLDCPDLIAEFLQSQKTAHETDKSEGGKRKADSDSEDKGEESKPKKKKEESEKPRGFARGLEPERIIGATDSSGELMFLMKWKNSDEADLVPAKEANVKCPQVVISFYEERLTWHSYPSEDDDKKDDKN
#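 HP1-beta protein (50 nM final) preincubated 30 min at room temperature with biotinylated H3(1-18)K9me3 peptide (50 nM) in PBS pH 7.4, 0.01% Tween-20, then compound added for 30 min. AlphaScreen streptavidin donor/nickel chelate acceptor beads (10 ug/mL final), 30 min dark, luminescence read.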
# JMJD2E inh: qHTS Assay for Inhibitors of Human Jumonji Domain Containing 2E (JMJD2E); JMJD2E catalytic domain, FDH-coupled NADH fluorescence (FDH is formaldehyde dehydrogenase); Potency, µM (top dose mostly 57.1 µM), for the others: top-dose activity change, negative = inhibition, most hits filed as inhibitors; Lysine-specific demethylase 4E (Homo sapiens), B2RXH2; actives 1.6% (n = 230,000); active = well fitted inhibition curve with a large enough effect, not every such curve was filed as active; inconclusive = small, poorly fitted or top-dose-only effect, or another doubt; inactive = no such curve, though single readings can be large or run the other way;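 also: potency is read from the fitted curve at half-maximal effect; 0% = wells with enzyme and -100% = buffer wells without enzyme; nearly all actives have a fitted effect of over 50% in size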
# Target sequence (B2RXH2 1-337 limits assumed): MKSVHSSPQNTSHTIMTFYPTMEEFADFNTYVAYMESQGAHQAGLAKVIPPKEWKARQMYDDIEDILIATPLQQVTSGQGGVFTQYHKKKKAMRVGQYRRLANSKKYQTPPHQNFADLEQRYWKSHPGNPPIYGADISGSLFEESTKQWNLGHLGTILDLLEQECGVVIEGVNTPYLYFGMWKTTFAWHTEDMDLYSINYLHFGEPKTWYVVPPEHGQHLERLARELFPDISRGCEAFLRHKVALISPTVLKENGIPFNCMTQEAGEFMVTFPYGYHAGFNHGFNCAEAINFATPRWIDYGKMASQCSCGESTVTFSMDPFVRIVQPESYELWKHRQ
# BAZ2B inh: qHTS Assay for Inhibitors of BAZ2B. Bromodomain adjacent to zinc finger domain protein 2B (Homo sapiens), Q9UIF8. AlphaScreen BAZ2B-H3K14Ac peptide displacement. Potency, µM (top dose mostly 114 µM), without a hit: top-dose activity change, negative = inhibition, actives largely listed as inhibitors. actives 4.4% (n = 360,000). AID 504333, 2011; also: potency is read from the fitted curve at half-maximal effect; % is scaled to controls: 0 for no effect and ±100 for the full control effect; nearly all actives have a fitted effect of over 60% in size
#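 AlphaScreen displacement: compounds (up to 110uM) incubated 30 min at room temperature with a preformed 50 nM BAZ2B/50 nM biotinylated H3K14Ac peptide complex in PBS pH 7.4 with Tween-20. Donor and acceptor beads at 10 ug/mL final added, 20 min light-protected before reading.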
# L3MBTL1 inh: qHTS Assay for the Inhibitors of L3MBTL1 | Potency, µM (top dose mostly 57.1 µM), inactives show top-dose activity, negative = inhibition, hits mostly inhibitors | AlphaScreen L3MBTL1–H3K9me1 peptide binding | actives 0.66% (n = 230,000) | Lethal(3)malignant brain tumor-like protein 1 (Homo sapiens), Q9Y468; also: potency is read from the fitted curve at half-maximal effect; % is scaled to controls: 0 for no effect and ±100 for the full control effect; nearly all actives have a fitted effect of over 60% in size
#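 AlphaScreen assay: L3MBTL1 (50 nM final) was preincubated 30 min at room temperature with biotinylated H3(1-15)K9me1 peptide (75 nM final), then 30 min with library compounds; streptavidin donor and nickel chelate acceptor beads (10 ug/mL final) added, 30 min dark.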
# PI5P4K alpha inh: qHTS for Inhibitors of phosphatidylinositol 5-phosphate 4-kinase (PI5P4K); actives 1.2% (n = 330,000); max response, %; AID 652105, 2013; PI5P4Kalpha enzyme, ADP-Glo luminescence, 60 min; active compounds read low; active = max response of -50% or lower; inconclusive = between -30% and -50%; inactive = -30% or higher; also: value at the top dose of about 77 µM; % is scaled to controls: 0 for no effect and ±100 for the full control effect
#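 Quantitative HTS of the MLSMR library against PI5P4Kalpha with substrate. ATP added last at 5 microM final; room temperature, 60 minutes. Remaining ATP depleted, ADP converted and read as luminescence.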
# Starred values were filed as active, the others as inactive; ? = inconclusive; · = no result shown; ! = not active in a repeat; [ ] = another dose, or the depositor's remark. Shown are actives, neighbours in structure and some others; about 5.7% of the full set was active somewhere. Unless noted, calls follow the shape of the dose curve; as a rule, active = well fitted inhibition curve with a large enough effect; inconclusive = small, poorly fitted or top-dose-only effect; inactive = no such curve, though single readings can be large or run the other way.
SMILES,JMJD2A Tudor inh,HP1b chromo inh,JMJD2E inh,BAZ2B inh,L3MBTL1 inh,PI5P4K alpha inh
CCOc1ccccc1/C=N/N1CCN(Cc2ccccc2)CC1,56µM*,?,·,50µM*,-2%,7
CS(=O)(=O)N(CC(=O)NCCC1=CCCCC1)C1CCCCC1,-24%,9%,-7%,6%,-6%,2
CCCCOc1cc(NCc2ccccc2)c2ncn(C(C)C)c2c1,40µM*,?,·,·,?,1
CCN(CC)CCN1C(=O)C(O)=C(C(=O)c2ccco2)C1c1ccccn1 (configuration not stated),89µM*,46%,?,?,·,0
C/C=C(\C)C(=O)OC1[C@@H]2C=C3C4CC(=O)OC(c5ccoc5)[C@]4(C)CCC3[C@@](C)(C2=O)C(C(O)C(=O)OC)C1(C)C (some centres not stated),·,·,2%,·,·,·
Cc1cc(C)c(S(=O)(=O)ON2C(=O)c3ccccc3C2=O)cc1C,56µM*,?,?,?,11%,-12
CCOc1ccccc1NC(=O)CN1C(=O)C2(SCC(=O)N2c2cccc(F)c2)c2ccccc21 (configuration not stated),-4%,30%,·,10%[57.1 µM],·,·
CCn1cc(C(=O)O)c(=O)c2cc(F)c(N3CCN(S(=O)(=O)c4ccc(Br)cc4)CC3)cc21,·,·,88%,8%,5%,·
CSc1nc(O)c(C(c2ccccc2)c2c(O)nc(SC)[nH]c2=O)c(=O)[nH]1,-3%,53%,·,5%,-2%,-53*
N#C/C(=C\c1cccs1)C(=O)NCc1cccnc1,-2%,44%,0%,-3%,4%,0
Cc1cc(C)nc(NS(=O)(=O)c2ccc(NC(=O)COc3ccc(C(C)(C)C)cc3)cc2)n1,-31%,10%,·,-21%,·,·
O=C(Nc1nc(-c2ccc3ccccc3c2)cs1)C1CCN(S(=O)(=O)c2cccs2)CC1,-12%,14%,18µM*,-8%,-9%,-4
CC(C)(C)NC(=S)NC(=O)C12CC3CCC(CC(C3)C1)C2,89µM*,-15%,-1%,-38%,10%,0
CC1=CC(C)(C)Nc2ccccc21,?,24%,?,50µM*!,?,6
Cc1c(Cl)cccc1NC(=O)CCn1c(=O)c2cccn2c2ccccc21,-15%,21%,·,1%,·,·
CN(C)c1ccc(S(=O)(=O)NCC(=O)N2CCN(S(=O)(=O)c3cccc(F)c3)CC2)cc1[N+](=O)[O-],-34%,10%,·,·,·,4
COC(=O)C1=C(C)Nc2ccc(C)cc2S1,79µM*,?,-4%,40µM*,·,-3
CCCC(=O)Nc1ccc2nc(SCC(=O)Nc3nccs3)sc2c1,79µM*,-10%,4%,?,6%,-15
CN(C)c1ccc(CNc2nc(-c3ccco3)nn2S(=O)(=O)c2ccc(Cl)cc2)cc1,?,-19%,·,12%,·,·
COc1ccccc1CCNCc1ccc(OC)c(OCc2ccccc2)c1,3.2µM*,?,?,?,-1%,·
CCn1c(Cc2c(C)[nH]c3ccccc23)n[nH]c1=S,4µM*,15%,3%,-35%,-8%[11.4 µM],0
O=c1[nH]c(=S)[nH]cc1Oc1ccc(Cl)cc1,?,50%,·,·,·,-2
NC(=O)c1cc(-c2csc(NCCc3ccccc3)n2)ccc1O,?,?,·,56µM*,·,-19
COc1ccc(C(=O)N2CCN(Cc3cc(OC)ccc3OC)CC2)cc1,50µM*,?,·,?,1%,0
Cc1nc(CSc2nsc(/C=C/N(C)C)c2C#N)cs1,?,?,-9%,40µM*,?,?
SMILES,JMJD2A Tudor inh,HP1b chromo inh,JMJD2E inh,BAZ2B inh,L3MBTL1 inh,PI5P4K alpha inh
COc1ccc(NCc2cc3cc4c(cc3n(CC(=O)Nc3ccc(F)cc3F)c2=O)OCO4)cc1,-18%,28%,·,-39%,·,·
CC1(C)CC(=O)C=C(c2ccc(F)nc2)C1,-13%,22%,·,30%,3%,5
CC[n+]1c(/C=C/Nc2ccccc2)oc2ccccc21,-6%,65%,?,-30%,4%,·
O=Cc1ccc(O)cc1O,-10%,4%,·,0%,·,-2
C#CCOCCOCCOCCNc1nc(N2CCN(C(=O)[C@H]([C@@H](C)CC)n3cc([C@@H](N)CC(C)C)nn3)CC2)nc(N2CCN(C(=O)[C@H](Cc3ccc(O)cc3)n3cc([C@@H](N)C(C)CC)nn3)CC2)n1 (some centres not stated),?,12%,-7%,79µM*,-3%,2
O=C1NC(=S)S/C1=C\c1ccc2ccccc2c1,?,-5%,·,50µM*,·,-62*
C=Cc1ccc(N=Cc2c(O)ccc3ccccc23)cc1,?,59%,·,6%,·,6
COc1ccc(C=CC(=O)c2ccc(OCc3ccccc3)c(OC)c2)cc1OC,·,·,·,·,·,0
CN(C)c1ccc(C(C(=O)NC2CCCCC2)N(Cc2ccco2)C(=O)c2snc(C(N)=O)c2N)cc1 (configuration not stated),?,?,·,40µM*,·,-5
Cc1ccc(S(=O)(=O)N(CC(=O)N2CCOCC2)CC(=O)N2CCOCC2)cc1,-3%,28%,0%,8%,?,-2
CCOc1ccc(NC(=O)C(C)N2C(=O)c3ccccc3S2(=O)=O)cc1 (configuration not stated),-11%,37%,·,11%,-7%,6
Nc1cc2nc3ccccc3oc-2cc1=O,?,-24%,13µM*,45µM*,?,-28
COc1ccc(OCC(=O)N/N=C/c2cccc3cccnc23)cc1,79µM*,19%,·,·,·,-9
O=C1CC(c2ccco2)c2ccc3ccccc3c2N1 (configuration not stated),?,-15%,-6%,50µM*,-3%,-19
COc1cccc(-c2nnc(SCC(=O)N(C)c3ccccc3)o2)c1,-8%,44%,·,0%,·,·
C/C=C/C=C/C(=O)N1CC2(CC(c3cccc(NC(=O)/C=C/C)c3)=NO2)C[C@@H]1C(N)=O (some centres not stated),-30%,14%,1%,-2%,·,-51*
